IEC-6 tox = kills IEC-6 intestinal cells in KLF5 counter-screen. AID 1825. 0.78% of 290,000 active. IEC-6 cytotoxicity, luminescence viability. inhibition, % at 5 µM; in the data active means inhibition above about 22%;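 further: 0% = plate median of test compound wells and 100% = cytotoxic reference compound wells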
KLF5 inh = kruppel-like factor 5 inhibition; DLD-1 KLF5 promoter-luciferase reporter, luminescence; inhibition, % at 5 µM; 0.23% of 290,000 active; AID 1700;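 active means inhibition above a per-plate limit of that plate's mean compound inhibition plus 3 SD, cut at about 60% in these data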;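 further: 0% = DMSO wells and 100% = LY294002 at 200 µM; higher means less KLF5 promoter-driven luciferase light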
BaF3 parental = reduces parental Ba/F3 cell viability, JAK2V617F counter-screen; CellTiter-Glo ATP luminescence; AID 1486; inhibition, % at 5.6 µM; 1.1% of 220,000 active;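 active means inhibition above a per-campaign cutoff, the mean inhibition of all tested compounds plus 3 SD, cut at about 27% in these data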;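 further: 0% = DMSO wells and 100% = JAK Inhibitor I control wells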
APP 5UTR inh = APP translation inhibition; SH-SY5Y APP 5'UTR-luciferase reporter, luminescence; inhibition, % at 2 µM; 0.82% of 190,000 active; AID 1285;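 active means inhibition above a set limit, derived from the sample mean plus 3 SD, cut at about 45% in these data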
Ba/F3 V617F tox = lowers viability of Ba/F3 cells expressing EpoR and JAK2V617F; AID 1446; ATP luminescence; 1.1% of 220,000 active; inhibition, % at 5.6 µM;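 active means inhibition above the campaign mean plus 3 SD over all tested compounds, cut at about 24% in these data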;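 further: cytokine-independent growth of Ba/F3 cells driven by EpoR plus mutant JAK2; 0% = DMSO-treated cells and 100% = JAK inhibitor I control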
aSyn 5UTR inh = MLPCN primary screen, SNCA 5' untranslated region | alpha-synuclein 5'UTR reporter, inhibitor activity | inhibition, % (tested at 7.5 µM) | 0.82% of 300,000 active | AID 1813; in the data active means inhibition above about 60%;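 further: H4 neuroglioblastoma cells stably carrying SNCA 5'UTR luciferase fusion; 0% = DMSO wells and 100% = positive control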
An asterisk follows results filed as active; x = no result given. Only some compounds are listed: those with a hit (about 2.2% of all), similar ones and a draw of the others.

SMILES	IEC-6 tox	KLF5 inh	BaF3 parental	APP 5UTR inh	Ba/F3 V617F tox	aSyn 5UTR inh
CCc1ccc(-c2nc(CSCC(=O)N3CCN(c4ccccn4)CC3)c(C)o2)cc1	-2.9	7.5	3.5	13.7	2.3	81.6*
COc1ccc2c(COC(=O)c3cccc(S(=O)(=O)NCC(C)C)c3)cc(=O)oc2c1	-8.8	-9.5	x	x	x	-14.0
Cc1csc(NC(=O)C2COc3ccccc3O2)n1 (stereo unspecified)	2.2	-80.4	-1.4	-148.8	-3.2	62.3*
Clc1ccc(-c2c[n+](Cc3ccc(Br)cc3)c3n2CCCCC3)cc1	0.1	-18.2	69.1*	x	61.9*	5.9
COc1ccccc1N1CCN(C(=O)c2cc(-c3ccc(F)cc3)[nH]c2C)CC1	13.2	-31.9	x	x	x	21.0
Nc1c(Cl)cnn(-c2ccccc2)c1=O	x	x	x	x	x	12.9
O=C(NC1CC1)c1ccc(-c2nc3ccccc3s2)s1	11.1	34.9	3.1	-82.6	1.1	96.3*
CN(Cc1c(F)cccc1Cl)C(=O)c1cnc2ccccc2n1	5.7	-0.5	x	x	x	-4.8
O=S1(=O)CCOC[C@H](CC2CCCCC2)N1Cc1ccccc1Br	2.3	-17.9	x	x	x	10.8
CC(C)(C)Nc1nc(C(N)=O)nc(N2CCOCC2)n1	8.6	-48.3	1.4	60.0*	-1.4	10.2
O=C1CCCc2c1[nH]c1ccc(Cl)cc21	3.6	-21.3	2.1	-9.1	-3.3	63.1*
O=C(N/N=C/c1sc2ccccc2c1O)c1cccc2ccccc12	6.6	-9.6	6.1	48.5*	-3.8	91.6*
Cc1cccc(NC(=O)C2CCN(S(=O)(=O)c3c(C)c(C)cc(C)c3C)CC2)n1	x	x	x	x	x	18.1
COc1ccc(C(=O)/C=C/C(=O)N(CC(=O)NC2CCCCC2)Cc2ccc(F)cc2)c(O)c1	-7.3	16.8	6.2	77.8*	1.3	71.8*
COc1cc(C)c(Cl)c(C)c1S(=O)(=O)NCc1cccnc1	-8.8	11.2	4.0	45.6*	-1.0	-22.7
Cc1cccn2cc(COc3cccc([N+](=O)[O-])c3)nc12	2.3	-36.0	10.2	-21.8	6.2	-65.1
Cc1c(C(=O)N/N=C/c2ccc(Cl)cc2)[nH]c2ccc(Cl)cc12	11.3	-5.4	8.6	92.7*	4.8	-122.3
CCSC1=C(C#N)C(c2ccc(C)s2)CC(=O)N1 (stereo unspecified)	-1.4	-3.5	0.0	-2.2	-2.1	18.4
CCC(C)(C)n1nnnc1CN1CCC(c2nc3ccc(C)cc3[nH]2)CC1	10.8	-44.3	2.5	-1.2	-3.6	21.8
Fc1ccc(NC(=S)N2CCCN(c3ccc(C(F)(F)F)cn3)CC2)c(F)c1	-6.0	-7.7	32.9*	x	35.4*	10.5
Cc1cc(C(=O)NN)c2cc(Br)ccc2n1	6.1	21.6	4.5	75.0*	3.7	2.9
COc1ccc(C2c3cc(OC)c(OC)cc3CCN2C(=O)c2ccccc2)cc1OC (stereo unspecified)	-2.5	-13.0	x	x	x	3.3
CC(=O)n1cc(CO)c2ccccc21	0.1	-12.2	x	x	x	3.4
Cc1ccc(O)c(NC(=O)c2cc(C)no2)c1	-0.7	-21.6	x	x	x	-48.4
c1ccc(-c2nnc(NC3=NCCC3)o2)cc1	-1.2	-91.7	7.0	-122.0	6.4	-7.1
SMILES	IEC-6 tox	KLF5 inh	BaF3 parental	APP 5UTR inh	Ba/F3 V617F tox	aSyn 5UTR inh
COc1ccc(C2=CC(=O)C=CC2=O)cc1	-3.7	-22.3	-8.7	47.9*	0.4	-38.3
O=CN1CCCN(Cc2nc(-c3cccc(Cl)c3)no2)CC1	2.7	-25.1	4.8	5.5	2.9	-22.9
CCCCN(C(=O)c1cc2ccccc2o1)c1c(N)n(CC(C)C)c(=O)[nH]c1=O	2.3	-2.5	4.7	54.5*	-2.8	11.4
COc1ccc(C2CC(C)(c3ccc(OC)cc3OC)Nc3ccccc3N2)c(OC)c1 (stereo unspecified)	11.5	-33.9	72.4*	-32.6	61.9*	-10.4
COc1ccc(CNC(C)C2COc3ccccc3O2)c(OC)c1 (stereo unspecified)	3.0	-7.0	95.9*	7.7	0.8	13.8
COc1ccccc1NC(=O)COC(=O)c1ccccc1OCC(=O)Nc1ccc(SC(F)F)cc1	-3.0	-10.6	6.0	-18.1	-3.0	-12.6
Cc1cc(N/N=C/c2ccc(O)cc2O)nc(-c2ccccc2O)n1	0.6	35.2	-1.5	56.2*	5.7	74.6*
O=C(CCc1ccccc1)NNC(=O)COc1ccc(Br)cc1	1.3	-27.8	x	x	x	-11.2
CCN(CC)CCN1C(=O)/C(=C\c2ccc(Cl)c([N+](=O)[O-])c2)SC1=Nc1ccc(OC)cc1	12.7	12.9	x	x	x	73.8*
CCc1ccc2c(c1)C1(NN=C(c3cccc4ccccc34)S1)C(=O)N2 (stereo unspecified)	0.8	-16.0	3.9	11.1	-3.0	76.3*
COCCNC(=O)C(=O)N/N=C(\C)CC(=O)Nc1cccnc1	-1.0	-24.1	7.0	-25.8	0.7	11.3
CCOc1ccc2nc(NC(=O)c3ccc(OCC4CCCO4)cc3)sc2c1 (stereo unspecified)	-5.1	-56.9	60.1*	-78.2	55.9*	-99.3
C(#Cc1ccccc1)CN1CCCCC1	2.2	-4.3	1.4	5.4	-3.8	-6.2
CCOc1ccc(NS(=O)(=O)c2cc(NC(=O)c3ccc(C)cc3)ccc2Cl)cc1	55.9*	48.0	70.1*	87.0*	80.3*	10.1
CCC1C/C(=C/c2ccco2)C(=O)/C(=C/c2ccco2)C1 (stereo unspecified)	-6.9	-8.4	1.8	-20.9	30.4*	x
Cc1cn(C(=O)C(C)N2C(=O)c3ccccc3C2=O)c(C)n1 (stereo unspecified)	5.2	6.4	2.4	-11.0	-1.5	11.4
CC(Oc1ccc(Cl)cc1)C(=O)N(C)CC(=O)Nc1ccc(N2CCOCC2)cc1 (stereo unspecified)	-5.3	-26.5	x	x	x	8.4
CN(C(=O)COC(=O)c1c2c(nc3ccccc13)/C(=C/c1cccc([N+](=O)[O-])c1)CCC2)C1CCS(=O)(=O)C1 (stereo unspecified)	11.2	-43.2	6.9	-0.2	2.1	72.0*
CC(C)CCNC(=O)CCc1nnc(COc2ccccc2)o1	-1.5	-2.6	80.8*	-17.0	0.1	-2.4
CN1/C(=C\C(=O)COC(=O)c2ccccc2O)C(C)(C)c2ccccc21	1.7	1.5	2.0	x	-1.4	-7.6
Cc1cccc(C)c1NC(=O)Nc1cccs1	-1.7	-1.7	0.6	6.0	-2.0	3.8
FC(F)Oc1ccc(-n2cc(-c3ccccc3)[n+]3c2CCCCC3)cc1	-1.9	-9.5	63.4*	x	65.4*	-1.4
C=CCN1CN(Cc2ccco2)CNC1=S	-3.4	-8.5	2.6	62.0*	-3.1	9.0
Cc1cc(C(=O)CSc2nnc(-c3cccs3)n2Cc2ccccc2)c(C)n1C	2.3	-17.3	3.1	-7.8	0.5	-2.7
